A selection: hits, their analogues and other compounds. The true share with any hit is near 8.7%.
Pf growth 96h = Primary qHTS for delayed death inhibitors of the malarial parasite plastid, 96 hour incubation; P. falciparum luciferase reporter growth, 96 h; Potency, µM (top dose mostly 28.7 µM), for the others: top-dose activity change, negative = inhibition, most hits filed as inhibitors; 320,000 tested, 6.9% active; AID 504834, 2011
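Infected RBCs, 2% Hct / 0.05% parasitemia final; luciferase-reporter P. falciparum; cpd 96 h, 37 C, 5% CO2; luciferase detection reagent; luminescence.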
Vaccinia Venus = qHTS for Stage-Specific Inhibitors of Vaccinia Orthopoxvirus: Venus Reporter Primary qHTS. 330,000 tested, 0.46% active. Vaccinia virus Venus reporter expression, fluorescence. Potency, µM (top dose mostly 36.5 µM), for inactives: at the top dose activity change, negative = inhibition, hits mostly inhibitors; calls by dose curve; tested in A549 cells; note: nearly all actives have a fitted effect of over 30% in size
AMA1-RON2 inh = qHTS for Inhibitors of AMA1-RON; Towards Development of Antimalarial Drug Lead: Primary Screen; AlphaScreen AMA1-biotinylated RON2 peptide binding; Potency, µM (doses to about 58.2 µM), without a hit: at the top dose activity change, negative = inhibition, most hits filed as inhibitors; 360,000 tested, 0.2% active;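 note: 0% = vehicle wells and -100% = peptide control; nearly all actives have a fitted effect of over 45% in size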
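AMA1 (3D7) with his tag at 25 nM final met compounds first, then biotinylated RON2 peptide at 25 nM; detection used donor plus acceptor beads, 10 µg/mL apiece, read by AlphaScreen after 30 min at room temperature.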
VACV mCherry inh = qHTS for Stage-Specific Inhibitors of Vaccinia Orthopoxvirus: mCherry Reporter Primary qHTS; 310,000 tested, 0.63% active; AID 720579, 2013; Vaccinia virus mCherry reporter infection, fluorescence; Potency, µM (series often up to 36.5 µM), without a hit: at the highest dose activity change, negative = inhibition, hits mostly inhibitors; calls by dose curve; tested in A549 cells; note: nearly all actives have a fitted effect of over 35% in size
Pf growth 48h = Primary qHTS for delayed death inhibitors of the malarial parasite plastid, 48 hour incubation; 310,000 tested, 5.9% active; P. falciparum luciferase growth in erythrocytes, 48 h; Potency, µM (titrated, usually from 28.7 µM), inactives show at the highest dose activity change, negative = inhibition, actives largely listed as inhibitors
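Compounds are pin-transferred into medium, infected erythrocytes (2% hematocrit, 0.1% parasitemia final) are added, and plates sit one parasite generation at 37 C in 5% CO2. Detection reagent is then added and luminescence measured.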
* hit, by the source's call; i = inactive; ? = inconclusive; · = no result shown; [ ] = another dose, or the depositor's remark. Unless noted, calls come from the whole dose curve; as a rule, active = well fitted curve in the direction sought with a large enough effect; inconclusive = small, poorly fitted or top-dose-only effect, or another doubt; inactive = no such curve, though single readings can be large; an effect the other way counts as inactive or inconclusive. Unless noted, % is set by controls: 0 for no effect and ±100 for the full control effect; potency is the fitted concentration of half-maximal effect.

SMILES	Pf growth 96h	Vaccinia Venus	AMA1-RON2 inh	VACV mCherry inh	Pf growth 48h
CCOc1ccccc1-n1nnc(-c2nc(-c3ccccc3)no2)c1N	·	-13%[7.34 µM]	·	-12%[7.34 µM]	·
COCCC(=O)N1CCC(Oc2ccc(C(=O)N(C)CCCC3CCCC3)cc2)CC1	?	·	11%	·	?
CC1(C)CCc2cc(O)ccc2O1	·	-2%	·	-11%	·
CC(=O)NC1=NN(C(C)=O)C(C)(c2ccccc2)S1 (centres undefined)	20%	-28%	-1%	-11%	7%
COc1cc(S(=O)(=O)N(Cc2ccccn2)Cc2ccccc2Cl)ccc1-n1cnnn1	?	-6%	-2%	-13%	-57%
Cc1ccc(C2=Nc3ccccc3N(C(=O)c3ccccc3)C(C)C2)cc1 (centres undefined)	12µM*	-12%	-11%	-11%	?
COc1ccc(C2=NOC(Cn3nc(C(=O)NCc4ccccc4OC)cc3-c3ccccc3)C2)cc1 (centres undefined)	?	-19%	7%	i	13µM*
CO[C@H]1C[C@@H]2CC[C@@H](C)[C@@](O)(O2)C(=O)C(=O)N2CCCC[C@H]2C(=O)O[C@H]([C@H](C)C[C@@H]2CC[C@@H](O)[C@H](OC)C2)CC(=O)[C@H](C)/C=C(\C)[C@@H](O)[C@@H](OC)C(=O)[C@H](C)C[C@H](C)/C=C/C=C/C=C/1C	1.5µM*	?	·	?	1.5µM*
COc1ccc(OC)c(S(=O)(=O)NCC(c2ccc(N(C)C)cc2)N2CCOCC2)c1 (centres undefined)	·	-11%	·	-14%	·
O=C(O)CC(CC(=O)Nc1ccc(-n2ccc(C(F)(F)F)n2)cc1)c1ccccc1 (centres undefined)	49%	-4%	-10%	-10%	?
CC(C)Nc1nc(NC(C)C)nc(N(C#N)CCOc2ccc(Cl)cc2Cl)n1	?	?	-9%	?	10µM*
Cc1ccc(C)c(NC(=O)C(c2ccccc2)N2CCN(CC(=O)N3CCOCC3)CC2)c1 (centres undefined)	·	·	13%	·	·
COC(=O)c1c(NC(=O)CCCOc2ccc(C(C)(C)C)cc2)sc2c1C(C(=O)OC)CC2 (centres undefined)	·	-7%[7.34 µM]	·	0%[7.34 µM]	·
COc1ccc(NC(=O)Cn2c(=O)n(-c3cccc(C)c3)c(=O)c3c2c2cc(C)ccc2n3C)cc1Cl	·	-14%	·	-13%	·
Cc1ccc(C(=O)N2CCC3(CC2)Oc2ccc(F)cc2C(=O)C32CC(c3ccccc3)=NO2)s1 (centres undefined)	10µM*	-20%	-13%	i	?
O=C(NCc1ccc(Cl)cc1)C1CCN(S(=O)(=O)c2ccc(N3CCCC3=O)cc2)CC1	13µM*	·	-8%	·	-18%
CC1=C(C(=O)OC2CCCC2)C(c2ccccc2C(F)(F)F)CC(=O)N1 (centres undefined)	·	-12%	·	-10%	·
Cc1ccc(C(=O)COC(=O)C(C)N2C(=O)C3C4CCC(C4)C3C2=O)cc1C (centres undefined)	36%	-11%	-1%	i	-2%
CCCOc1cccc(C2c3c(oc4ccc(F)cc4c3=O)C(=O)N2c2nc(C)c(C(C)=O)s2)c1 (centres undefined)	·	-15%	·	-6%	·
Cc1ccc2c(c1)nnn2C1CCN(S(=O)(=O)c2cccc(S(=O)(=O)N(C)C)c2)CC1	?	-24%	32%	-25%	10µM*
COc1ccc(CNC(=O)CC2Sc3ccccc3NC2=O)cc1 (centres undefined)	26%	-25%	4%	i	-2%
CCc1ccccc1NS(=O)(=O)c1ccc(NC(=O)N2CCCC2)cc1	·	-10%	·	-15%	·
COc1cccc(/C=C(\C#N)c2nc3ccc(C)cc3[nH]2)c1	·	-23%	·	-20%	·
Cc1ccccc1NC(=O)N1C2CCCC1CC(NC(=O)C(C)(C)C)C2 (centres undefined)	12µM*	3%	16%	-9%	0%
CC(=O)Nc1ccc(NC(=O)c2ccc(COc3ccc(C)cc3)o2)cc1	9.3µM*	-7%	4%	-18%	0%
SMILES	Pf growth 96h	Vaccinia Venus	AMA1-RON2 inh	VACV mCherry inh	Pf growth 48h
O=C(Nc1ccc(N2CCN(C(=O)c3ccco3)CC2)cc1)c1ccco1	?	2%	9%	-7%	-9%
COc1cc(OC)c(OC)cc1CN1CCCC(c2[nH]ncc2-c2cccc(C(F)(F)F)c2)C1 (centres undefined)	·	-16%	·	-20%	·
Cc1cc(C(=O)Nc2cc(C)n(Cc3ccc(Cl)cc3)n2)no1	?	·	-2%	·	0.93µM*
CCOC(=O)c1c(C)[nH]c(C(=O)C(C)OC(=O)c2ccc(NC(=O)CC#N)cc2)c1C (centres undefined)	10µM*	·	-3%	·	8.3µM*
CCc1ccccc1Nc1nn2c(=O)c3ccc(C(=O)NCc4cccs4)cc3nc2s1	8.3µM*	-24%	·	?	9.3µM*
CCOc1cccc(N2C(=O)CC(N(CCc3ccc(OC)c(OC)c3)C(=O)CC)C2=O)c1 (centres undefined)	5.9µM*	-1%	-11%	·	0%
CC(=O)Nc1ccc(-c2csc(NC(=O)C3CCN(S(=O)(=O)c4cccs4)CC3)n2)cc1	?	-26%	?	0%	2.1µM*
OCCC1CN(Cc2cccn2-c2nccs2)CCN1Cc1ccc(F)c(F)c1 (centres undefined)	13µM*	-22%	-10%	-15%	?

Screening results: PubChem, National Center for Advancing Translational Sciences (NCATS)
